From PubChem BioAssay
HTT-AS promoter = Primary qHTS for Identification of Small Molecule Activators of Huntingtin-Antisense Promoter Activity; HEK293 HTT-AS promoter firefly luciferase reporter, 24 h; response scale: percent change from vehicle, -100% = no light; Potency, µM (series often up to 57.5 µM), hits mostly activators; hit rate 0.24% among 48,000; AID 1508624, 2021; note: nearly all actives have a fitted effect of over 55% in size
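HEK293 luciferase promoter-reporter cells (2,500/well) plated 24 h, then compounds added at up to 57.5 uM final for 24 h at 37 °C. Firefly luminescence by Dual-Glo, normalized to vehicle (0%) and zero RLU (-100%).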
OvCa metastasis = Primary qHTS assay for Inhibitors of ovarian cancer metastasis using an organotypic tumor microenvironment (TME) model | Potency, µM (top dose mostly 45.8 µM), hits mostly inhibitors | SKOV3ip1-GFP adhesion/invasion on 3D omental model, fluorescence | AID 1963576, 2024 | hit rate 0.1% among 46,000; note: nearly all actives have a fitted effect of over 65% in size
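Primary human omental fibroblast/mesothelial 3D culture pre-formed 48 h. SKOV3ip1-GFP cells added with compounds (0.36-46 umol/L), incubated 2 h RT/16 h 37 C, fixed; GFP cells quantified at 488/509 nm.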
HTT prom inh = Primary qHTS for Identification of Small Molecule Inhibitors of Huntingtin Promoter Activity; Potency, µM (highest dose often 57.5 µM), most hits filed as inhibitors; AID 1508623, 2021; hit rate 0.93% among 48,000; HEK293 HTT promoter firefly luciferase reporter, 24 h; note: nearly all actives have a fitted effect of over 50% in size
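Luminescence was read after Dual-Glo reagent and a 10 min room-temperature incubation. Values were normalized to vehicle (0% activity) and zero RLU (-100% activity). Reporter HEK293 cells had been exposed to compounds (up to 57.5 uM final) for 24 h.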
PMP22 txn prim = Cell-based coincidence reporter assay to measure PMP22 gene transcription in S16 Pmp22-F2sN cells - Primary screen; S16 Pmp22-F2sN Schwann cells, FLuc/NLuc coincidence luminescence, 24 h; Potency, µM (doses to about 57.5 µM), most hits filed as inhibitors; hit rate 2% among 43,000; active = clear falling dose curves in both reporters; inconclusive = both reporters move, but less clearly or upward; inactive = either reporter flat; the % is the NLuc reporter signal
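Rat S16 Pmp22-F2sN cells, 500-1,000/well in phenol red-free DMEM + 10% FBS, compound-treated 24 h (37C, 5% CO2). Luminescence: FLuc read, Stop&Glo added, NLuc read.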
S16 viability = Cell viability qHTS assay in S16 Pmp22-F2sN cells; S16 Pmp22-F2sN Schwann cells (luciferase reporters placed in the Pmp22 gene) viability, CellTiter-Glo, 24 h; Potency, µM (top dose mostly 57.5 µM), actives largely listed as cytotoxic; hit rate 0.48% among 43,000; AID 1508642, 2021; note: nearly all actives have a fitted effect of over 65% in size
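Luminescence from CellTiter-Glo, read by CCD camera after a 15 min room-temperature incubation, served as the viability signal. Reporter Schwann cells (S16 Pmp22-F2sN) had been treated with pin-transferred compounds for 24 h at 37C.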
mTORC1 inh = Acumen qHTS Assay for Inhibitors of the mTORC1 Signaling Pathway in MEF (Tsc2-/-, p53-/-) Cells: Sytravon; Tsc2-/- p53-/- MEF, phospho-rpS6 immunofluorescence/PI, 24 h; Potency, µM (doses to about 38.3 µM), hits mostly inhibitors; hit rate 0.78% among 44,000; note: nearly all actives have a fitted effect of over 50% in size
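Cell-based qHTS: Tsc2-/- p53-/- MEF, 24 h cpd, 37 °C; fix/perm, anti-phospho-S6 Alexa-488 + PI; Acumen 488 nm scan; pS6/PI ratio, % positive cells; rapamycin 7.5 nM = inhibition ref; PI count = viability.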
Of the large screens only hits and unclear results are named; the others gave an inactive call. Most compounds without a hit are left out; they make up all but 3.6% or so of the library. Unless noted, calls come from the whole dose curve; as a rule, active = well fitted curve in the direction sought with a large enough effect; inconclusive = small, poorly fitted or top-dose-only effect, or another doubt; inactive = no such curve, though single readings can be large; an effect the other way counts as inactive or inconclusive.

CCOC(=O)c1cc2c(=O)n3ccccc3nc2n(Cc2ccco2)c1=NC(=O)c1ccc(C(C)(C)C)cc1	PMP22 txn prim inconclusive
CCCCN(CC)CCCNC(=O)C1CCN(c2nc3ccc(CC)cc3s2)CC1	OvCa metastasis inconclusive, PMP22 txn prim inconclusive, S16 viability inconclusive, mTORC1 inh 7.4µM
CC(C)CCNS(=O)(=O)c1ccc(N2CCCCS2(=O)=O)cc1	HTT prom inh 14µM, PMP22 txn prim inconclusive, S16 viability inconclusive
CCCS(=O)(=O)c1c(S(=O)(=O)CCC)c2cc(C(C)(C)C)ccn2c1C(=O)c1ccccc1	HTT prom inh 25µM
COc1ccc(CNS(=O)(=O)c2ccc(-c3cc(C(F)(F)F)on3)s2)cc1OC	HTT prom inh inconclusive, PMP22 txn prim 20µM, S16 viability inconclusive
CC(CC1c2ccccc2CCc2ccccc21)CN(C)C (configuration not stated)	none (no result: OvCa metastasis, PMP22 txn prim, S16 viability, mTORC1 inh)
COC(=O)CSc1nnc(-c2cccc(O)c2)o1	none
CC1CCC(Nc2ncnc3onc(-c4ccc(Cl)cc4)c23)CC1 (configuration not stated)	HTT prom inh inconclusive
O=c1cc(-c2ccc(O)cc2)oc2cc(O)cc(O)c12	none (no result: PMP22 txn prim, S16 viability, mTORC1 inh)
COc1cccc(NC(=O)Cn2c(=O)oc3cc(S(=O)(=O)N4CCCCC4)ccc32)c1	OvCa metastasis inconclusive, HTT prom inh inconclusive
Cc1ccccc1-c1noc(-c2ccc(N3CCN(C)CC3)c([N+](=O)[O-])c2)n1	HTT prom inh 2.2µM, PMP22 txn prim inconclusive
CC(C)Oc1ccc(C(=O)N[C@H](CNC(=O)CN(C)C)Cc2ccc(-c3cn4cccc([C@H](C)O)c4n3)cc2)cc1Cl	none (no result: PMP22 txn prim, S16 viability, mTORC1 inh)
CCN1CCN(CCCNC(=O)Cn2c(-c3cccs3)cc3ccccc32)CC1	PMP22 txn prim inconclusive, S16 viability inconclusive
CC1CCN(S(=O)(=O)c2ccc3c(c2)oc(=O)n3CC(=O)NC(C)c2ccccc2)CC1 (configuration not stated)	HTT prom inh 14µM, PMP22 txn prim inconclusive, S16 viability inconclusive
Cc1ccc(C(=O)CC2(O)C(=O)N(Cc3ccccc3)c3ccccc32)c(C)c1 (configuration not stated)	HTT prom inh inconclusive, S16 viability inconclusive, mTORC1 inh 18µM
Cc1c(C(=O)Nc2ccc(N3C[C@@H](C)O[C@@H](C)C3)nc2)cccc1-c1ccc(OC(F)(F)F)cc1	none (no result: PMP22 txn prim, S16 viability, mTORC1 inh)
Fc1ccc(-n2ncc3c(NCCC4=CCCCC4)ncnc32)cc1	HTT-AS promoter 10µM
Cc1ccc(CN2C(=O)C(=O)c3cc(Br)cc(C)c32)cc1	OvCa metastasis 13µM, HTT prom inh inconclusive, PMP22 txn prim inconclusive, S16 viability inconclusive, mTORC1 inh inconclusive
O=c1cc(-c2ccccc2)oc2cc(O)cc(O)c12	HTT-AS promoter 24µM (no result: PMP22 txn prim, S16 viability, mTORC1 inh)
Cc1ccc(CNC(=O)c2nc(SCc3cccc(C)c3)ncc2Cl)cc1	HTT prom inh inconclusive
Cc1cccc(NC(=O)Cn2c(=O)oc3cc(S(=O)(=O)N4CCCCCC4)ccc32)c1	HTT prom inh 10µM, PMP22 txn prim inconclusive, S16 viability inconclusive
COC(=O)c1c(C)oc2ccc(N(C(=O)c3ccncc3)S(=O)(=O)c3cc(C)c(C)cc3C)cc12	HTT prom inh 13µM, PMP22 txn prim inconclusive, S16 viability inconclusive, mTORC1 inh inconclusive
CCCCN(C)CCCNC(=O)C1CCN(c2nc3ccc(CC)cc3s2)CC1	HTT-AS promoter inconclusive, OvCa metastasis inconclusive, PMP22 txn prim inconclusive, S16 viability inconclusive, mTORC1 inh 18µM
CCc1ccc(S(=O)(=O)N(C(=O)Oc2ccccc2)c2ccc3oc(C)c(C(=O)OC)c3c2)cc1	HTT prom inh 7.9µM, PMP22 txn prim inconclusive, S16 viability inconclusive, mTORC1 inh inconclusive
C[C@@H]1[C@H](C)CC[C@]2(C(=O)O)CC[C@]3(C)C(=CC[C@@H]4[C@@]5(C)C[C@@H](O)[C@H](O)[C@@](C)(CO)[C@H]5CC[C@]43C)[C@@H]12	none (no result: PMP22 txn prim, S16 viability, mTORC1 inh)
Cc1ccc(C(=O)CC2(O)C(=O)N(Cc3ccccc3)c3ccc(Br)cc32)cc1 (configuration not stated)	OvCa metastasis inconclusive, HTT prom inh inconclusive, PMP22 txn prim inconclusive, mTORC1 inh 10µM
CN1CCN(C2(CNC(=O)c3ccc(C(C)(C)C)cc3)CCCCC2)CC1	PMP22 txn prim inconclusive, S16 viability inconclusive, mTORC1 inh 16µM
Cc1cc(CN2CCN(c3cccc(C)c3C)CC2)cs1	none
O=C(NC[C@H](O)CO)c1ccncc1Nc1ccc(I)cc1F	none (no result: PMP22 txn prim, S16 viability, mTORC1 inh)
COc1ccc(C2CC(=O)N(CC(=O)Nc3ccc(C)c(Cl)c3)c3ccccc3S2)cc1OC (configuration not stated)	none
CCCS(=O)(=O)c1c(S(=O)(=O)CCC)c2cc(C(C)(C)C)ccn2c1C(=O)c1ccc(OC)c(OC)c1	mTORC1 inh inconclusive
CCCCN1C(=O)C(O)(CC(=O)c2ccc(C)cc2C)c2cc(Br)ccc21 (configuration not stated)	OvCa metastasis inconclusive, HTT prom inh inconclusive, PMP22 txn prim inconclusive, S16 viability inconclusive, mTORC1 inh inconclusive
CC(=O)c1c(C)oc2ccc(N(C(=O)c3ccncc3)S(=O)(=O)c3ccc(F)cc3C)cc12	HTT prom inh inconclusive, PMP22 txn prim inconclusive, mTORC1 inh inconclusive
CCOc1ccccc1CNCc1cccn1-c1nnc(N2CCN(c3ccccc3)CC2)s1	OvCa metastasis inconclusive, HTT prom inh 25µM, PMP22 txn prim inconclusive, S16 viability inconclusive, mTORC1 inh inconclusive
Cc1ccccc1-c1noc(-c2ccc(N3CCCC3)c([N+](=O)[O-])c2)n1	HTT prom inh 10µM
COc1ccc2nc(NC(=O)c3nc(SC(C)C)ncc3Cl)sc2c1	none
CCc1ccc(C(=O)CC2(O)C(=O)N(Cc3ccc(C)cc3)c3ccccc32)cc1 (configuration not stated)	PMP22 txn prim inconclusive, mTORC1 inh 12µM
CCOc1ccc(CNC(=O)C2CCN(c3nnc(-n4c(C)ccc4C)s3)CC2)cc1	HTT prom inh 14µM, PMP22 txn prim inconclusive
